Assay [1] can be described thus: qHTS assay for small molecule agonists of the p53 signaling pathway (AID 651631; calls by dose curve; note: nearly all actives have a fitted effect of over 15% in size; note: potency is the fitted concentration of half-maximal effect). In short, it runs like this:
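p53RE-bla HCT-116 cells; compounds 16 h, 37 °C; LiveBLAzer B/G FRET substrate 2 h RT; fluorescence intensity read-out, qHTS format.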
In general terms: In qHTS, concentration-response curves come from the screen itself.

The nature of assay [2]: qHTS assay for small molecule agonists of the p53 signaling pathway - cell viability (AID 651633; calls by dose curve; note: nearly all actives have a fitted effect of over 30% in size; note: potency is the fitted concentration of half-maximal effect). The essentials: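 p53RE-bla cells, seeded at 4,000 per well and rested 5 h at 37 C/5% CO2, received compounds in DMSO for 16 h at 37 C. CellTiter-Glo was then added, and luminescence was read after 30 min at room temperature to gauge cytotoxicity.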
A short description of assay [3]: qHTS assay for small molecules that induce genotoxicity in human embryonic kidney cells expressing luciferase-tagged ATAD5 - cell viability (AID 651634; calls by dose curve; note: nearly all actives have a fitted effect of over 25% in size). In short, it runs like this: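 Cytotoxicity counter-readout: after 15.5 hr compound treatment at 37C, live-cell protease activity in ATAD5-luciferase HEK293T cells measured by CellTiter-Fluor fluorescence, 30 min development at 37C.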

Assay [4] in a line: qHTS assay for small molecule disruptors of the mitochondrial membrane potential - cell viability (AID 720634; calls by dose curve;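 note: human HepG2 liver cancer cells; series mostly up to about 83 µM; nearly all actives have a fitted effect of over 20% in size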). The essentials: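 Cytotoxicity was quantified from ATP content by CellTiter-Glo luminescence in the same wells as the MMP dye read-out. HepG2 (2,000 cells/well) were plated overnight and exposed to compounds for 1 hr at 37 C.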
The nature of assay [5]: qHTS assay to test for compound auto fluorescence at 590 nm (red) in HepG2 cells (AID 720674). In short, it runs like this:
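Intrinsic compound fluorescence in the red window (Ex/Em 540/590 nm) is measured in attached HepG2 cells exposed for 1 hr, DMSO vehicle as baseline, benchmarked to Rose Bengal sodium.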

The nature of assay [6]: qHTS assay to test for compound auto fluorescence at 535 nm (green) in HepG2 cells (AID 720675).
Assay [7] is described as follows: qHTS assay to test for compound auto fluorescence at 460 nm (blue) in HEK293 cells (AID 720678). In short, it runs like this: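 Cells were seeded and left to adhere for 4-5 hr at 37C. Compounds were then pin-transferred. After an overnight incubation at 37C under 5% CO2, intrinsic fluorescence at 405/460 nm was measured and referenced to triamterene.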
Assay [8] can be described thus: qHTS assay to test for compound auto fluorescence at 590 nm (red) in HEK293 cells (AID 720679). The essentials: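 Each well held 2,000 HEK293 cells in medium containing 10% dialyzed FBS. Following 4-5 hr attachment at 37C, 23 nL test compound or DMSO was added; plates sat overnight, and red fluorescence (540/590nm) was recorded.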
Assay [9] in a line: qHTS assay for small molecules that induce genotoxicity in human embryonic kidney cells expressing luciferase-tagged ATAD5 (AID 651632). Note: nearly all actives have a fitted effect of over 15% in size. Note: potency is the fitted concentration of half-maximal effect. The essentials:
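A rise in luciferase signal from ATAD5-tagged HEK293T cells marks genetic stress. Cells were exposed to compounds for 16 hr at 37C, 5% CO2, then luciferase was quantified after a 30 min room-temperature incubation with Amplite.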

The nature of assay [10]: qHTS assay for small molecule disruptors of the mitochondrial membrane potential (AID 720635). Note: potency is the fitted concentration of half-maximal effect. In short, it runs like this:
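HepG2 cells (2,000/well) attached overnight at 37C, then took compound for 1 hr at 37C, 5% CO2. Mito-MPS dye was added for 30 min; fluorescence was read at 490/535 nm (monomers) and 540/590 nm (aggregates).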

The results in this text go back to PubChem BioAssay (Tox21).

The structures appear in SMILES notation. Unmarked numbers belong to inactive results. Records with an inconclusive call do not appear. The source made the active and inactive calls. Unless noted, calls come from the whole dose curve; as a rule, active = well fitted curve in the direction sought with a large enough effect in the repeat runs; inconclusive = weak or mixed curves; inactive = no such curve, though single readings can be large; an effect the other way counts as inactive or inconclusive.
% is set by controls: 0 for no effect and ±100 for the full control effect.

In the case of `CCCCCO`, the Potency entry in [1], in assay [2], in assay [3], in assay [4] and in assay [7] was “inactive” in each case. Moreover, the call in [5], in assay [6] and in assay [8] was inactive.
`CCCCCCCCCCCCCCCCC(=O)O`: the Potency entry in [1], in assay [9], in assay [2], in [4] and in assay [7] was “inactive” in each case. Moreover, the call in [5], in [6] and in assay [8] was inactive.
Regarding `Cc1ccc2ccccc2c1[N+](=O)[O-]`, the Potency result in assay [1], in assay [2], in assay [4], in assay [10] and in [7] was “inactive” each time. The outcome in assay [5], in assay [6] and in [8] was inactive.
Turning to `O=P(c1ccccc1)(c1ccccc1)c1ccccc1`, the Potency result in [1], in [2], in assay [4] and in assay [7] was “inactive” each time. The compound was called inactive in assay [5], in [6] and in assay [8].
For the compound `CCCOC(C)=O`, the Potency entry in [1], in assay [9], in assay [4] and in assay [7] was “inactive” throughout. Also, the compound was called inactive in assay [5], in [6] and in assay [8].
As for `CC/C=C/CCO`, the Potency entry in [1], in [2], in assay [3], in assay [4] and in [7] was “inactive” throughout. Also, the call in [5], in assay [6] and in assay [8] was inactive.
`S=c1[nH][nH]c(=S)s1`: the Potency entry in [1], in [2], in assay [3], in assay [4] and in assay [7] was “inactive” in each case. Further, the result in [5], in assay [6] and in assay [8] was inactive.
Turning to `Cc1ccc2c(Cl)cc(Cl)c(O)c2n1`, the Potency in assay [1] is 2.37 µM (active); in assay [9], 5.96 µM (active); in assay [2] it was 0.944 µM (active); in [10], 9.44 µM (active). In addition, the compound was called inactive in assay [5], in [6] and in assay [8]. In addition, in assay [7], the Potency result was “inactive”.
On to `CC(C)C/C=C(\C=O)c1ccccc1`, for which the Potency result in assay [1], in [2], in assay [3], in assay [4] and in assay [7] was “inactive” throughout. For the same compound, the result in [5], in assay [6] and in assay [8] was inactive.
As for `C(/C=C/C=C/Nc1ccccc1)=Nc1ccccc1`, the Potency result in [1], in [9], in [2], in assay [4], in assay [10] and in assay [7] was “inactive” throughout. The result in assay [6] and in assay [8] was inactive.
For `C[Si](C)(C)O[Si](C)(C)O[Si](C)(C)C`, the Potency entry in [1], in [9], in [2], in [4] and in assay [7] was “inactive” throughout. Also, the outcome in assay [5], in assay [6] and in assay [8] was inactive.
For `C=C(C)C(=O)OCCCCCCCCCCOC(=O)C(=C)C`, the Potency result in assay [1], in assay [9], in [2], in assay [4] and in [7] was “inactive” each time. For the same compound, the outcome in [6] and in [8] was inactive.
For the compound `CC(=O)Nc1ccccc1O`, the Potency result in assay [1], in assay [2], in assay [3], in [4] and in [7] was “inactive” each time. Moreover, the call in [5], in assay [6] and in assay [8] was inactive.
For the compound `CC(C)NC(=O)c1ccccc1N`, the Potency entry in [1], in [9], in assay [2], in [4], in [10] and in assay [7] was “inactive” in each case. In addition, the outcome in assay [6] and in assay [8] was inactive.
Consider `CCCCCCCCOCCCN`, for which the Potency entry in [1], in assay [9], in [3], in assay [4] and in assay [7] was “inactive” throughout. The outcome in assay [6] and in assay [8] was inactive.
For `O=C(Nc1ccc2c(c1)Cc1ccccc1-2)C(F)(F)F`, the Potency result in [1], in [9], in assay [3] and in assay [7] was “inactive” each time. Moreover, in [10], the Potency was 17.2 µM (active). Besides, the call in assay [5], in assay [6] and in assay [8] was inactive.
Consider `CCOC(OCC)OCC`, for which the Potency entry in [1], in assay [2], in [3], in [4], in assay [10] and in [7] was “inactive” throughout. Besides, the call in [5], in [6] and in assay [8] was inactive.
Consider `CC1(COc2ccc(CC3SC(=O)NC3=O)cc2)CCCCC1` (stereo not drawn), for which the Potency in assay [1] is 33.5 µM (active); in [2] it was 26.6 µM (active); in assay [10] it was 6.68 µM (active). The Potency entry in assay [9] and in [7] was “inactive” each time. For the same compound, the result in assay [5], in assay [6] and in assay [8] was inactive.
As to `CCc1c(C)[nH]c2c1C(=O)C(CN1CCOCC1)CC2` (stereo not drawn), the Potency result in assay [1], in [2], in assay [3], in [4] and in [10] was “inactive” throughout. For the same compound, the fluorescence, relative to Rose Bengal in assay [5] was 0.262% [at 18.6 µM]. In addition, the fluorescence, % of fluorescein control in [6] is 0.0551% [at 18.6 µM]. Further, the fluorescence, % of triamterene in assay [7] was 0.0227% [at 18.6 µM]. The fluorescence, % of fluorescent control in [8] was 0.192% [at 18.6 µM].
As for `O=[N+]([O-])c1cccc(I)c1`, the Potency result in [1], in assay [9], in [2], in [4], in [10] and in assay [7] was “inactive” each time. For the same compound, the compound was called inactive in [6] and in assay [8].
